In general, AC50 refers to the concentration giving half of the maximal activity seen.

Results filed as inconclusive are left out. The source made the active and inactive calls. Rule for the calls: active = hit-call score of the fitted dose curve at least 0.9, where 1 is the maximum; inconclusive = response in the unintended direction; inactive = score below 0.9.

The results in this text go back to PubChem BioAssay (EPA / NIEHS).

The nature of this assay: Tanguay_ZF_120hpf_SOMI_legacy: (Legacy) Oregon State University Tanguay Lab 120 Hour Post-fertilization zebrafish Assay for Somite Malformation (AID 2283647). Here is the method:
Tanguay_ZF_120hpf_legacy is a whole embryo, multiplexed endpoint assay using zebrafish larvae exposed for 120 hours post fertilization on a 96-well plate.Tanguay_ZF_120hpf_SOMI_legacy is one of one assay component(s) measured or calculated from the Tanguay_ZF_120hpf_legacy assay. It is designed to make measurements of zebrafish development as detected with brightfield microscopy of developing zebrafish embryos.Data from the assay component Tanguay_ZF_120hpf_SOMI_legacy was analyzed into 1 assay endpoints. This assay endpoint, Tanguay_ZF_120hpf_SOMI_legacy, was analyzed in the positive analysis fitting direction relative to DMSO as the negative control and baseline of activity. Using a type of morphology reporter, gain-of-signal activity can be used to understand changes in developmentals as they relate to the whole embryo. To generalize the intended target to other relatable targets, this assay endpoint is annotated to the zebrafish development intended target family, where the subfamily is somitogenesis.
Zebrafish husbandry: Tropical 5D wild-type adult zebrafish were housed in at an approximate density of 1000 per 100 gallon tank at the Sinnhuber Aquatic Research Laboratory, Oregon State University, Corvallis, OR. Each tank was kept at standard laboratory conditions of 28C on a 14-h light/10-h dark photoperiod in fish water consisting of reverse osmosis water supplemented with a commercially available salt (Instant Ocean). Spawning funnels were placed into the tanks the night prior, and embryos were collected and staged. To increase bioavailability, the chorion was enzymatically removed using pronase (63.6mg/ml, >/= 3.5U/mg, Sigma-Aldrich: P5147) at 4 hours post fertilization (hpf) using a custom automated dechorionator.Chemical exposures: Six hpf dechorionated embryos were placed 1 embryo per well in a 96-well plate prefilled with 90 ul of EM using automated embryo placement systems (AEPS). Ten microliters of each row of dilution plate 2 was added to 2 exposure plates. The final DMSO concentration used was 0.64% (vol/vol). Thirty-two embryos were also exposed to 5uM trimethyltin chloride (positive control). Plates were sealed to prevent evaporation and foil covered to reduce light exposure and kept in a 28C incubator. Embryos were statically exposed until 120 hpf. At 24 hpf, embryos were assessed for photomotor response using a custom photomotor response analysis tool (PRAT) and for developmental toxicity endpoints (MO24: mortality at 24 hpf, DP: developmental progression, SM: spontaneous movement, and NC: notochord distortion). At 120 hpf, locomotor activity was measured using Viewpoint Zebralab and assessed for 18 endpoints. Zebrafish acquisition and analysis program (ZAAP), a custom program designed to inventory, acquire, and manage zebrafish data, was used to collect developmental endpoints as either present or absent (i.e., binary responses were recorded). If mortality occurred for an embryo (at either 24 or 120 hpf), the non-mortality endpoints were not measured.
In the case of `C[C@]12CC[C@@H]3c4ccc(O)cc4CC[C@H]3[C@@H]1CC[C@H]2O`, the result was inactive.

As to `CCCC(=O)OCCC(C)C`, the outcome was inactive.

Take `CC1(C)NC(=O)N(c2ccc([N+](=O)[O-])c(C(F)(F)F)c2)C1=O`: the compound was called inactive. As for `CCCCCCCCCCCC[N+](C)(C)C`, the compound was called inactive. The same measure, in the same setting: in the case of `CCCCCCCCN(C)CCCCCCCC` it was “inactive”; in that of `NCc1cccc(C2CCN(C(=O)c3ccc(C#Cc4ccccc4F)o3)CC2)c1`, “inactive”.

For the compound `O=C1c2ccccc2C(=O)N1CCc1noc(-c2ccc(CN3CCCCCC3)s2)n1`, the compound was called inactive. Still for that read-out and setting: in the case of `CN1C(=O)N(c2ccccc2Br)Cc2cnc(Nc3ccc4c(c3)OCC(CO)O4)nc21` (stereo not given) it was “inactive”.

In the case of `CCCCCCCCOC(=O)c1cc(O)c(O)c(O)c1`, the result was inactive. Still for that read-out and setting: in the case of `O=CCCCC=O` it was “inactive”.

Consider `CO[C@H]1/C=C/O[C@@]2(C)Oc3c(C)c(O)c4c(O)c(c(/C=N/N5CCN(C)CC5)c(O)c4c3C2=O)NC(=O)/C(C)=C\C=C\[C@H](C)[C@H](O)[C@@H](C)[C@@H](O)[C@@H](C)[C@H](OC(C)=O)[C@@H]1C`, for which the result was inactive. As to `CCN(Cc1cccnc1)C(=O)c1cccc(Cl)c1[C@]1(C)C(=O)N(Cc2ccc(OC)cc2OC)c2ccc(Cl)cc21`, the outcome was inactive. The same measure, in the same setting: under `CC(O)CC(C)(C)O` (stereo not given) stands “inactive”.

`OC12N=C(c3ccccc3)SC1Cc1cc(Cl)ccc12` (stereo not given): the AC50 is 117 µM (active). As for `CCCCOC(=O)c1ccc(O)cc1`, the half-maximal activity concentration (AC50) was 63.7 µM (active). As for `O=C(Nc1ccc(Cl)cc1)Nc1ccc(Cl)c(Cl)c1`, the outcome was inactive. Consider `CCN(Cc1cccc(S(=O)(=O)O)c1)c1ccc(C(=C2C=CC(=[N+](CC)Cc3cccc(S(=O)(=O)O)c3)C=C2)c2ccccc2S(=O)(=O)[O-])cc1`, for which the compound was classed as inactive. Take `COc1cc(C(=O)NC2CCN(C)CC2)ccc1Nc1ncc2c(n1)N(C1CCCC1)CC(F)(F)C(=O)N2C`: the result was inactive. With `Cc1ccc(C(C)C)cc1`, the compound was classed as inactive. In the case of `COc1cccc([C@H](O)C2CCN(CCc3ccc(F)cc3)CC2)c1OC`, the outcome was inactive. On the same count and under the same terms, in the case of `c1ccc(C[n+]2cccc3ccccc32)cc1` it was “inactive”; in that of `Cc1cc(F)ccc1-c1cc(N2CC[C@@H](O)[C@H]2CO)ncc1N(C)C(=O)C(C)(C)c1cc(C(F)(F)F)cc(C(F)(F)F)c1`, “inactive”; in that of `O=c1[nH]sc2ccccc12`, “inactive”. On the same count and under the same terms, under `Cc1oc2c(NC(=O)c3c(Cl)cccc3Cl)cccc2c1C(C)(C)O` stands “inactive”; under `Oc1ccc2ccccc2c1`, “inactive”. For the compound `Clc1ccccc1C(c1ccccc1)(c1ccccc1)n1ccnc1`, the concentration at half-maximal activity (AC50) is 61.3 µM (active). `O=C(O)Cc1cc(I)c(Oc2ccc(O)c(I)c2)c(I)c1`: the compound was called inactive. Same read-out and setting: under `Cc1ccc2oc(CN(Cc3ccccc3)C(=O)Nc3c(F)cc(F)cc3F)c(-c3ccc(Cl)cc3)c2c1` stands “inactive”; under `CCCCCCCCCCCCO`, “inactive”; under `C[C@]12CC[C@@H]3c4ccc(O)cc4CC[C@H]3[C@@H]1CCC2=O`, “inactive”. Consider `O=c1c(-c2ccc(O)cc2)coc2cc(O)cc(O)c12`, for which the call was inactive. As for `CC(C)(O)c1ccc(CNC(=O)c2cccnc2Oc2ccc3nonc3c2)cc1`, the outcome was inactive.

In the case of `CN(C)C(=O)C1(N2CCCCC2)CCN(CC[C@@]2(c3ccc(Cl)c(Cl)c3)CN(C(=O)c3ccccc3)CCO2)CC1`, the result was inactive. Same read-out and setting: under `CN1C(=O)CC[C@H]1c1cccnc1` stands “inactive”; under `CC[C@@H]1C[C@H](N(Cc2cc(C(F)(F)F)cc(C(F)(F)F)c2)C(C)=O)c2cc(C(F)(F)F)ccc2N1C(=O)OC(C)C`, “inactive”; under `Cc1ncc(CO)c(CO)c1O`, “inactive”. Same read-out and setting: in the case of `c1ccc2n[nH]nc2c1` it was “inactive”; in that of `Cc1cccc2ccccc12`, “inactive”; in that of `c1ccc2ccccc2c1`, “inactive”. The same measure, in the same setting: under `O=C1O[C@H]([C@@H](O)CO)C(O)=C1O` stands “inactive”.
